Experiments:
Test in all cases: DAPPL (digital affinity profiling via proximity ligation, sequencing); 10 mM Tris-HCl pH 7.5, 50 mM NaCl, 1 mM DTT, 4% glycerol, room temperature, 30 min; GST-TFs on glutathione beads, 16-mer random dsDNA library, 0.1% formaldehyde crosslink after washing; high values mean tight binding
Settings in all cases: protein: recombinant; tags: N-terminal GST; dsDNA, one strand shown
ERF = molecular target: T1, ERF (Homo sapiens, UniProt P50548 1-548)
T1 sequence: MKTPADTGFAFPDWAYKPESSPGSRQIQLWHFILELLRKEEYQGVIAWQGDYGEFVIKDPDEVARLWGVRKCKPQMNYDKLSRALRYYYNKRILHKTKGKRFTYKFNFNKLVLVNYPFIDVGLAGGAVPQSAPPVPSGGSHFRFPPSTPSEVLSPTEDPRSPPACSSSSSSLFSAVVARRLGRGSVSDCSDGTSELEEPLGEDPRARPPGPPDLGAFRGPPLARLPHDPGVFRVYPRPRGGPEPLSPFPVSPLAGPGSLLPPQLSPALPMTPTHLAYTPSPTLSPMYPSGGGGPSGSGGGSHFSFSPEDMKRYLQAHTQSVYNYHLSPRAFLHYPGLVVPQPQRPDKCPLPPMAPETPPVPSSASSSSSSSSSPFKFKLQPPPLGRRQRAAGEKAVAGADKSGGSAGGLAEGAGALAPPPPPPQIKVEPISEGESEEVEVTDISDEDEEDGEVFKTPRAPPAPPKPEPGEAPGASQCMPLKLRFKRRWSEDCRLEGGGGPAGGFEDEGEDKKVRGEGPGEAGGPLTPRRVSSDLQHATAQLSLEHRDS
How it was run: (§1)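 Beads coated with glutathione captured GST-fused human transcription factors that had been expressed in yeast, and the factors were then given DNA barcodes and pooled with a tag-only sample. The pools were incubated with 200 nmole of a random double-stranded 16-mer DNA library in Tris/NaCl/DTT/glycerol buffer for 30 min at room temperature, washed, crosslinked with 0.1% formaldehyde and proximity-ligated with BsaI/T4 ligase at 37 °C for 1 h. PCR amplification and Illumina NextSeq500 sequencing came last. Binding signal is each hexamer's read frequency for a factor divided by its frequency for the tag-only sample.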

ETV3L = molecular target: T2, ETV3L (Homo sapiens, UniProt Q6ZN32 1-361)
T2 sequence: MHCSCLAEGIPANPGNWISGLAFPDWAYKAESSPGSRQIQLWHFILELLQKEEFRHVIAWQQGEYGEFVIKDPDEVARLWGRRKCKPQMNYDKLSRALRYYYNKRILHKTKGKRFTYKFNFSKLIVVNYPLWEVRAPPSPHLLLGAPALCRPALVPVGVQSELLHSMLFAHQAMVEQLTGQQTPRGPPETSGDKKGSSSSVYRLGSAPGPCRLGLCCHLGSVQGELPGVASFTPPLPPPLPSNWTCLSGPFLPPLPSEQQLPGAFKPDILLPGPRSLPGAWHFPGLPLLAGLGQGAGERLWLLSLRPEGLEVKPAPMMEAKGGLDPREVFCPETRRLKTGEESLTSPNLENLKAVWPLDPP
How it was run: as §1

ETS2 = molecular target: T3, ETS2 (Homo sapiens, UniProt P15036 1-469)
T3 sequence: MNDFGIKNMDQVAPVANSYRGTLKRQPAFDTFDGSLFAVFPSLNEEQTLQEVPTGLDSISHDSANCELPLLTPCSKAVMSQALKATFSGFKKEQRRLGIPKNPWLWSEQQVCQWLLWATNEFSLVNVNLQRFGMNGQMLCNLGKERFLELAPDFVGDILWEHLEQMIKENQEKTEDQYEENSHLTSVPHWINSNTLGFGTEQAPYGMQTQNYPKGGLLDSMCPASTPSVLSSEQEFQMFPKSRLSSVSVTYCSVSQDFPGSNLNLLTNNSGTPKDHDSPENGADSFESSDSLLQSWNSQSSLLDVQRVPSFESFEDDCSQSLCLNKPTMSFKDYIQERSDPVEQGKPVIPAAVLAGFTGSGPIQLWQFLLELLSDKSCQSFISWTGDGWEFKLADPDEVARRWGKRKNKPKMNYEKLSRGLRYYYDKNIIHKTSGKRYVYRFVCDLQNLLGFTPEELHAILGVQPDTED
How it was run: as §1

SPDEF = molecular target: T4, SPDEF (Homo sapiens, UniProt O95238 1-335)
T4 sequence: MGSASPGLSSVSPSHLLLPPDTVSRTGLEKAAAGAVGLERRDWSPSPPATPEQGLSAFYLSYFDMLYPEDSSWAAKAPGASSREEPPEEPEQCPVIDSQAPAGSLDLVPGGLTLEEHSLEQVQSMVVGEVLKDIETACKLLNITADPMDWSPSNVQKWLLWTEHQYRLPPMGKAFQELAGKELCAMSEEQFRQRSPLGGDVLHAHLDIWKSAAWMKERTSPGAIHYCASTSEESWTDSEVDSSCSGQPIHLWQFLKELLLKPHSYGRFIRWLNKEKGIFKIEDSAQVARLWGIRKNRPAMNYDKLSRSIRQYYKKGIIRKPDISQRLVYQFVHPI
How it was run: as §1

ETV7 = molecular target: T5, ETV7 (Homo sapiens, UniProt Q9Y603 1-341)
T5 sequence: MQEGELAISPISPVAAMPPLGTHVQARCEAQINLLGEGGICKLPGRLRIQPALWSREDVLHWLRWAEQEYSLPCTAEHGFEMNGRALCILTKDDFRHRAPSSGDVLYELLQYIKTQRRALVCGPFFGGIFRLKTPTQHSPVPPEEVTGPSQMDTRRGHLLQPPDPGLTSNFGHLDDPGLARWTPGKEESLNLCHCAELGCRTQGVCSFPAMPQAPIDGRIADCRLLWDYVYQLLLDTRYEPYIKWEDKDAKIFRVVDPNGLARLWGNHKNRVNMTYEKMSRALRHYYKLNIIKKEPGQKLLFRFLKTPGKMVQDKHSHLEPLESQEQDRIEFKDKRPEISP
How it was run: as §1

ELF5 = molecular target: T6, ELF5 (Homo sapiens, UniProt Q9UKW6-2 1-255)
T6 sequence: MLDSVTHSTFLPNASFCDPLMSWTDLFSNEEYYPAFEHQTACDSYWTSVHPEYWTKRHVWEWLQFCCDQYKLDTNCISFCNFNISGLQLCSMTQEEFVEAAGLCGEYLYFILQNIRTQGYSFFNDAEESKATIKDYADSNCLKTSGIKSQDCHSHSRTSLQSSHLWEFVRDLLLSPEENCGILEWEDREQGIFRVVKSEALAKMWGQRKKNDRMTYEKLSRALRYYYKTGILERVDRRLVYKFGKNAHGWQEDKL
How it was run: as §1

ETV3 = molecular target: T7, ETV3 (Homo sapiens, UniProt P41162-2 1-143)
T7 sequence: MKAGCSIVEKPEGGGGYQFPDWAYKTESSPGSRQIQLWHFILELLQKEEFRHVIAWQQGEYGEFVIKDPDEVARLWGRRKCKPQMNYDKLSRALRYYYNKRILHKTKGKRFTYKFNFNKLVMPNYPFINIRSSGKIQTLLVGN
How it was run: as §1

ETV6 = ETV6 (Homo sapiens, UniProt P41212 1-452)
How it was run: as §1

Sequence of ETV6 (P41212 whole entry): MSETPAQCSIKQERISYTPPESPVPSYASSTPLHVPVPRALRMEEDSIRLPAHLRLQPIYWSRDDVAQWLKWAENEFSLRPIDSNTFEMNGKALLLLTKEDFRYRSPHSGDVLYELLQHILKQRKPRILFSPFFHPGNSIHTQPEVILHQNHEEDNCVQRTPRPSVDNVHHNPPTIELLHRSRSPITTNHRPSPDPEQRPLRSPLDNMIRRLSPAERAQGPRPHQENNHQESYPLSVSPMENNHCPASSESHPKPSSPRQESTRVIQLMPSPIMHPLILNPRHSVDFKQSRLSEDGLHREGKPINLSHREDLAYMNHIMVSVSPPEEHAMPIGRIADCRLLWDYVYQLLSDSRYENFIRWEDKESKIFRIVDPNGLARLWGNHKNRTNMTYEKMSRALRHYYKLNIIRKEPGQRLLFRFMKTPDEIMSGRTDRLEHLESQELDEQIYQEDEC

Sequence	binding signal (ERF)	binding signal (ETV3L)	binding signal (ETS2)	binding signal (SPDEF)	binding signal (ETV7)	binding signal (ELF5)	binding signal (ETV3)	binding signal (ETV6)
AATAAG	1.32 fold enrichment (6-mer frequency, TF over GST control)	1.18 fold enrichment (6-mer frequency, TF over GST control)	1.24 fold enrichment (6-mer frequency, TF over GST control)	1.26 fold enrichment (6-mer frequency, TF over GST control)	1.19 fold enrichment (6-mer frequency, TF over GST control)	1.27 fold enrichment (6-mer frequency, TF over GST control)	1.29 fold enrichment (6-mer frequency, TF over GST control)	1.33 fold enrichment (6-mer frequency, TF over GST control)
ATGACG	1.39 fold enrichment (6-mer frequency, TF over GST control)	1.34 fold enrichment (6-mer frequency, TF over GST control)	1.26 fold enrichment (6-mer frequency, TF over GST control)	1.45 fold enrichment (6-mer frequency, TF over GST control)	1.16 fold enrichment (6-mer frequency, TF over GST control)	1.44 fold enrichment (6-mer frequency, TF over GST control)	1.2 fold enrichment (6-mer frequency, TF over GST control)	1.28 fold enrichment (6-mer frequency, TF over GST control)
ATATAA	1.16 fold enrichment (6-mer frequency, TF over GST control)	1.23 fold enrichment (6-mer frequency, TF over GST control)	1.2 fold enrichment (6-mer frequency, TF over GST control)	1.19 fold enrichment (6-mer frequency, TF over GST control)	1.16 fold enrichment (6-mer frequency, TF over GST control)	1.16 fold enrichment (6-mer frequency, TF over GST control)	1.27 fold enrichment (6-mer frequency, TF over GST control)	1.25 fold enrichment (6-mer frequency, TF over GST control)
TCGCCC	1.32 fold enrichment (6-mer frequency, TF over GST control)	1.34 fold enrichment (6-mer frequency, TF over GST control)	1.23 fold enrichment (6-mer frequency, TF over GST control)	1.25 fold enrichment (6-mer frequency, TF over GST control)	1.27 fold enrichment (6-mer frequency, TF over GST control)	1.14 fold enrichment (6-mer frequency, TF over GST control)	1.21 fold enrichment (6-mer frequency, TF over GST control)	1.23 fold enrichment (6-mer frequency, TF over GST control)
TCCTTG	1.39 fold enrichment (6-mer frequency, TF over GST control)	1.29 fold enrichment (6-mer frequency, TF over GST control)	1.28 fold enrichment (6-mer frequency, TF over GST control)	1.48 fold enrichment (6-mer frequency, TF over GST control)	1.22 fold enrichment (6-mer frequency, TF over GST control)	1.95 fold enrichment (6-mer frequency, TF over GST control)	1.36 fold enrichment (6-mer frequency, TF over GST control)	1.19 fold enrichment (6-mer frequency, TF over GST control)
AAAAAG	1.22 fold enrichment (6-mer frequency, TF over GST control)	1.26 fold enrichment (6-mer frequency, TF over GST control)	1.23 fold enrichment (6-mer frequency, TF over GST control)	1.18 fold enrichment (6-mer frequency, TF over GST control)	1.32 fold enrichment (6-mer frequency, TF over GST control)	1.24 fold enrichment (6-mer frequency, TF over GST control)	1.23 fold enrichment (6-mer frequency, TF over GST control)	1.21 fold enrichment (6-mer frequency, TF over GST control)
TTGTCT	1.16 fold enrichment (6-mer frequency, TF over GST control)	1.18 fold enrichment (6-mer frequency, TF over GST control)	1.22 fold enrichment (6-mer frequency, TF over GST control)	1.22 fold enrichment (6-mer frequency, TF over GST control)	1.33 fold enrichment (6-mer frequency, TF over GST control)	1.26 fold enrichment (6-mer frequency, TF over GST control)	1.23 fold enrichment (6-mer frequency, TF over GST control)	1.13 fold enrichment (6-mer frequency, TF over GST control)
ACGTTC	1.28 fold enrichment (6-mer frequency, TF over GST control)	1.42 fold enrichment (6-mer frequency, TF over GST control)	1.3 fold enrichment (6-mer frequency, TF over GST control)	1.21 fold enrichment (6-mer frequency, TF over GST control)	1.42 fold enrichment (6-mer frequency, TF over GST control)	1.42 fold enrichment (6-mer frequency, TF over GST control)	1.18 fold enrichment (6-mer frequency, TF over GST control)	1.36 fold enrichment (6-mer frequency, TF over GST control)
ATCCCT	1.33 fold enrichment (6-mer frequency, TF over GST control)	1.35 fold enrichment (6-mer frequency, TF over GST control)	1.23 fold enrichment (6-mer frequency, TF over GST control)	1.41 fold enrichment (6-mer frequency, TF over GST control)	1.14 fold enrichment (6-mer frequency, TF over GST control)	1.37 fold enrichment (6-mer frequency, TF over GST control)	1.21 fold enrichment (6-mer frequency, TF over GST control)	1.23 fold enrichment (6-mer frequency, TF over GST control)
TTTCAT	1.25 fold enrichment (6-mer frequency, TF over GST control)	1.15 fold enrichment (6-mer frequency, TF over GST control)	1.17 fold enrichment (6-mer frequency, TF over GST control)	1.2 fold enrichment (6-mer frequency, TF over GST control)	1.2 fold enrichment (6-mer frequency, TF over GST control)	1.23 fold enrichment (6-mer frequency, TF over GST control)	1.22 fold enrichment (6-mer frequency, TF over GST control)	1.13 fold enrichment (6-mer frequency, TF over GST control)
GCTAGC	1.2 fold enrichment (6-mer frequency, TF over GST control)	1.35 fold enrichment (6-mer frequency, TF over GST control)	1.2 fold enrichment (6-mer frequency, TF over GST control)	1.13 fold enrichment (6-mer frequency, TF over GST control)	1.24 fold enrichment (6-mer frequency, TF over GST control)	1.15 fold enrichment (6-mer frequency, TF over GST control)	1.16 fold enrichment (6-mer frequency, TF over GST control)	1.09 fold enrichment (6-mer frequency, TF over GST control)
ATTGTT	1.65 fold enrichment (6-mer frequency, TF over GST control)	1.55 fold enrichment (6-mer frequency, TF over GST control)	1.47 fold enrichment (6-mer frequency, TF over GST control)	1.46 fold enrichment (6-mer frequency, TF over GST control)	1.47 fold enrichment (6-mer frequency, TF over GST control)	1.36 fold enrichment (6-mer frequency, TF over GST control)	1.56 fold enrichment (6-mer frequency, TF over GST control)	1.51 fold enrichment (6-mer frequency, TF over GST control)
TCACCT	1.2 fold enrichment (6-mer frequency, TF over GST control)	1.17 fold enrichment (6-mer frequency, TF over GST control)	1.09 fold enrichment (6-mer frequency, TF over GST control)	1.22 fold enrichment (6-mer frequency, TF over GST control)	1.19 fold enrichment (6-mer frequency, TF over GST control)	1.21 fold enrichment (6-mer frequency, TF over GST control)	1.2 fold enrichment (6-mer frequency, TF over GST control)	1.19 fold enrichment (6-mer frequency, TF over GST control)
GCTCGC	1.36 fold enrichment (6-mer frequency, TF over GST control)	1.35 fold enrichment (6-mer frequency, TF over GST control)	1.45 fold enrichment (6-mer frequency, TF over GST control)	1.29 fold enrichment (6-mer frequency, TF over GST control)	1.21 fold enrichment (6-mer frequency, TF over GST control)	1.31 fold enrichment (6-mer frequency, TF over GST control)	1.35 fold enrichment (6-mer frequency, TF over GST control)	1.35 fold enrichment (6-mer frequency, TF over GST control)
TGGTAA	1.27 fold enrichment (6-mer frequency, TF over GST control)	1.25 fold enrichment (6-mer frequency, TF over GST control)	1.32 fold enrichment (6-mer frequency, TF over GST control)	1.19 fold enrichment (6-mer frequency, TF over GST control)	1.4 fold enrichment (6-mer frequency, TF over GST control)	1.23 fold enrichment (6-mer frequency, TF over GST control)	1.15 fold enrichment (6-mer frequency, TF over GST control)	1.25 fold enrichment (6-mer frequency, TF over GST control)

From PMC7862700, “An all-to-all approach to the identification of sequence-specific readers for epigenetic DNA modifications on cytosine”
